# Screens from PubChem BioAssay.
# The list is not random: actives were taken first. Their share in the collection is about 11%.
# Tau fluor cs: counter-screen for tau fibril formation inhibitors | 0.93% of 280,000 active | tau K18 P301L Alexa594 fluorescence, heparin fibrillization | Potency, µM (highest dose often 57.7 µM), for the others: at the highest dose activity change, negative = decrease; further: potency means the concentration at half of the fitted maximal effect; nearly all actives have a fitted effect of over 55% in size
#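 Human K18 P301L tau (15 uM unlabeled plus 0.24 uM Alexa 594-labeled, final) in 100 mM sodium acetate pH 7 was mixed with compound and 20 uM heparin and incubated 6 hr at 37 C.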
# Sfp inh: Sfp phosphopantetheinyl transferase inhibition; Biochemical Sfp PPTase activity, qHTS; Potency, µM, inactives show largest response in the series, negative = inhibition, actives largely listed as inhibitors; 3.5% of 310,000 active; AID 1490;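 further: the enzyme is Sfp with the accession as filed and its product quenches rhodamine fluorescence; potency means the concentration at half of the fitted maximal effect; 0% = enzyme reaction without inhibitor and -100% = no enzyme wells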
#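 Reaction rates are the 30-min fluorescence difference (ex 525, em 598 nm) in wells containing 15 nM Sfp, 5 uM rhodamine-CoA and 12.5 uM BHQ-2-YbbR at pH 7.6 with 10 mM MgCl2.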
# Tau FP inhib: blocks human tau fibril formation measured by polarization; P10636; K18 P301L tau heparin fibrillization, Alexa594 FP, 6 h; Potency, µM (top dose mostly 57.7 µM), without a hit: at the highest dose activity, negative = inhibition, most hits filed as inhibitors; 0.39% of 280,000 active; AID 1468; further: potency means the concentration at half of the fitted maximal effect; nearly all actives have a fitted effect of over 55% in size
# Target sequence (P10636 561-689 P618L limits assumed): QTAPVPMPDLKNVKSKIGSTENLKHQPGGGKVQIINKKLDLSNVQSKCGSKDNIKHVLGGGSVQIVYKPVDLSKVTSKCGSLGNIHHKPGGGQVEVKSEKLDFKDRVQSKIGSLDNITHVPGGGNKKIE
#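 Compound effects on tau fibrillization are measured by Alexa 594 fluorescence polarization (ex 555, em 632 nm). K18 P301L tau is used at 15 uM with 0.24 uM labeled tracer, and 20 uM heparin induces aggregation over 6 hr at 37 C.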
# Coupling enz: counter-screen for Giardia aldolase inhibitors: coupling enzyme system. coupling enzyme system counterscreen, AmpLite Red fluorescence. activity change, negative = inhibition, % at 58.2 µM, hits read low. 0.67% of 290,000 active. AID 2472; in the data active means activity change below about -30%
#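 Fluorescence at 525 nm excitation and 598 nm emission measured inhibition of the coupled detection system without aldolase. Compounds (at 57.5 uM final) were preincubated 10 min at room temperature with coupling enzyme reagent before a 20 min substrate/AmpLite Red step.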
# Tau fibril ThT: inhibitors of human tau fibril formation, thioflavin T binding | 2.1% of 270,000 active | P10636 | recombinant tau K18 P301L, heparin-induced fibrillization, ThT fluorescence | Potency, µM (series often up to 57.4 µM), inactives show at the highest dose activity, negative = inhibition, actives largely listed as inhibitors; further: potency means the concentration at half of the fitted maximal effect; nearly all actives have a fitted effect of over 55% in size
#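 ThT emission at 510 nm, taken 1 hr after adding 30 uM dye, quantifies aggregates formed when 20 uM heparin acts on human tau K18 P301L for 6 hr at 37 C.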
# G9a inh: blocks human histone lysine methyltransferase G9a. Q96KQ7. G9a H3K9 monomethylation, AlphaScreen, 2 h. Potency, µM (top dose mostly 102 µM), inactives show at the highest dose activity, negative = inhibition, most hits filed as inhibitors. 8.8% of 350,000 active. AID 504332; further: potency means the concentration at half of the fitted maximal effect; nearly all actives have a fitted effect of over 75% in size
# Target sequence (Q96KQ7 913-1193 limits assumed): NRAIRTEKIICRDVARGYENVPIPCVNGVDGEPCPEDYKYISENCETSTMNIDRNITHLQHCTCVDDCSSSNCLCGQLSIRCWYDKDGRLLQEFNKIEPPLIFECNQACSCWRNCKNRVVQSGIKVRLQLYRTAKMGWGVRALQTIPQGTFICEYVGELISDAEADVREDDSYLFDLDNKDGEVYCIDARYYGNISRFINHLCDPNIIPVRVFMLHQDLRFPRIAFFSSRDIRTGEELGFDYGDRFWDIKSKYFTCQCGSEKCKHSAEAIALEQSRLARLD
#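 Chemiluminescent proximity detection of H3K9 monomethylation, read after 10 min bead incubation in the dark. Reaction: 20 nM G9a, 500 nM biotin-H3K9 peptide, 20 uM SAM cofactor, 2 h, room temperature, following 15 min enzyme-compound preincubation.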
# Active calls of the source: *; ? = inconclusive; . = no result shown; ! = not confirmed by another sample; [ ] = another dose, or the depositor's remark. Unless noted, the call rests on the fitted dose curve; in most records, active means well fitted curve in the direction sought with a large enough effect; inconclusive means small, poorly fitted or top-dose-only effect, or another doubt; inactive means no such curve, though single readings can be large; an effect the other way counts as inactive or inconclusive. Unless noted, on the % scale 0 is the no-effect control and ±100 the full control effect.
SMILES,Tau fluor cs,Sfp inh,Tau FP inhib,Coupling enz,Tau fibril ThT,G9a inh
O=C(/C=C/c1ccco1)NC(=S)Nc1ccccc1O,?,-54.2%,-19.7%,0.2,22.4µM*,31.6µM*
O=C(O)c1cc2cc(Oc3ccccc3)ccc2[nH]1,.,12.0%,.,13.9,.,?
Cn1cccc1CNC1CCCCC1,-7.9%,7.7%,3.1%,1.0,-4.6%,50.1µM*
Cc1ccc(/C=C/S(=O)(=O)NCC(=O)OCC(=O)Nc2ccc(C(=O)N(C)C)cc2)cc1,.,.,.,.,.,18.9%[12.7 µM]
CCOc1ccc(Nc2oc(-c3ccc(COc4ccccc4C)o3)nc2C#N)cc1,?,.,8.2%,.,-5.5%,-34.1%[59 µM]
CCOC(=O)c1[nH]c(C)c(C(=O)OCC)c1C,-4.8%,-5.5%,-6.4%,-1.0,-0.5%,-23.5%
O=[N+]([O-])c1cc(C(F)(F)F)cc([N+](=O)[O-])c1NCCN1CCNCC1,.,12.2%,.,-1.2,.,11.3%[0.501 µM]
COc1cc(C2NC(=O)NC(C)=C2C(C)=O)ccc1O (centres undefined),-4.3%,-14.8%,2.9%,3.9,-6.3%,.
Cn1c(NNC(=O)c2ccccc2F)cc(=O)n(C)c1=O,7.2%,-10.9%,-2.4%,-30.2*,.,.
Cc1cc(OCCN2CCOCC2)ccc1Cl,.,-1.7%,.,0.1,.,10µM*
COc1ccc(N=Cc2c(O)c3ccccc3n2C(C)=O)cc1,?,17.8µM*,?,-16.2,15.8µM*,25.1µM*
Cc1ccccc1NC(=O)CSc1ccc(-c2ccco2)nn1,-4.9%,22.4µM*,4.4%,-0.6,-8.3%,-19.1%[59 µM]
Cc1nccn1CCC(=O)Nc1ccc(Cl)cc1,-10.5%,-1.0%,5.3%,1.4,0.5%,-48.7%[59 µM]
O=C(CSc1nc(-c2ccccc2)c(-c2ccccc2)[nH]1)NCC1CCCO1 (centres undefined),-8.8%,2.2%,0.5%,-4.3,-4.8%,28.2µM*
Cc1cc(N2CCN(C)CC2)nc2ccc(NC(=O)c3cccnc3Cl)cc12,-16.6%,8.5%,-5.1%,-2.3,?,?
COC(=O)c1ccc(CSc2nc3ccccc3c(=O)n2CC(C)C)o1,-20.8%,-19.3%,-2.6%,-2.8,?,46.9%
Cc1c(Cl)c(-c2n[nH]c(=S)n2-c2ccccc2)nn1C,-7.2%,?,2.2%,1.3,-8.0%,8.91µM*
C/C=C\C=C/C(=O)Nc1cccc(C2=NOC3(C2)C[C@H](C(N)=O)N(C(=O)CC)C3)c1 (some centres undefined),11.3%,12.6µM*,-2.9%,-8.8,-2.8%,?
CCCc1cc(=O)[nH]c(SCC(=O)C(C)(C)C)n1,-5.2%,-4.9%,0.7%,-4.7,-13.4%,70.8µM*
CC(C)CCn1c(SCc2ccc(Cl)cc2)nc2c1c(=O)[nH]c(=O)n2C,-7.9%,44.7µM*,-6.4%,1.8,?,14.1µM*
O=C1CSC(=S)N1/N=C/c1cccc(C(F)(F)F)c1,.,6.6%,.,-4.6,.,?
CCOc1ccccc1-c1cc(-c2n[nH]c(=S)n2CC)c2ccccc2n1,-8.8%,2.9%,-1.4%,-3.8,-16.2%,10µM*
N#Cc1ccc(Cl)cc1NC(=O)CNCc1cccs1,.,56.2µM*,.,1.8,.,39.8µM*
COc1ccc(CNc2ccc3c(c2)CCC3)cc1Br,.,-9.1%,.,-2.1,.,35.5µM*
COc1ccc(NC(=O)CSc2nc3nc(C)c(Cc4ccccc4)c(C)n3n2)cc1OC,-21.3%,.,7.0%,.,-9.0%,0.5%[59 µM]
SMILES,Tau fluor cs,Sfp inh,Tau FP inhib,Coupling enz,Tau fibril ThT,G9a inh
CCCC1CC(C(=O)N[C@H](C(C)O)C2OC(SC)[C@@H](O)C(O)C2O)N(C)C1 (some centres undefined),-3.0%,16.6%,-1.6%,0.5,1.7%,-46.0%[2.33 µM]
COc1cc2ccnc(Cc3cccc(OC)c3OC)c2cc1OC,-11.1%,-4.9%,-3.8%,-2.0,-13.1%,1.3%
COc1ccc(CN2CCNC(=O)C2CC(=O)O)c(OC)c1 (centres undefined),7.3%,3.6%,-4.7%,0.6,-1.0%,14.1µM*
CC1=NN(c2ccccc2)C(=O)/C1=C\c1cc(C)n(C)c1C,-13.4%,-4.0%,?,-0.9,3.55µM*,?
NC(CS)C(=O)O (centres undefined),.,17.8µM*,.,.,.,15.8µM*
O=C(CCSc1nc(-c2ccco2)cc(C(F)(F)F)n1)N1CCCc2ccccc21,-26.7%,-9.8%,-0.5%,-2.8,?,15.8µM*
CC(=O)NNc1nc(-c2ccccc2)cs1,?,20µM*,?,0.1,17.8µM*,?
Cc1cc(Br)ccc1NC(=O)CN1C(=S)NC(C)(C)CC1C (centres undefined),11.7%,?,7.8%,-1.0,16.0%,31.6µM*
O=C(Nc1ccccc1C(F)(F)F)N1CCCCCC1,0.8%,-5.5%,8.1%,5.3,-2.5%,-11.1%[59 µM]
CCOc1ccc(NC(=O)c2ccc(NC(=O)Cc3n[nH]c(=O)c4ccccc34)cc2)cc1,-24.0%,-2.5%,?,0.4,?,56.2µM*
Cc1ccc(Cl)cc1N1CCN(C(=O)c2cc(S(=O)(=O)N3CCC(C)CC3)cn2C)CC1,11.7%,.,3.7%,.,2.8%,-32.8%[59 µM]
O=C(CSc1ccc(F)cc1)Nc1nnc(-c2ccco2)o1,.,.,.,.,.,0.6%[0.501 µM]
Cn1cccc1CC(=O)N/N=C/c1cc([N+](=O)[O-])ccc1Cl,-19.8%,3.1%,7.6%,-5.3,?,44.7µM*
N#Cc1ccccc1NC(=O)C(=O)NCCCN1CCCC1=O,.,.,.,.,.,-31.6%
Cc1ccccc1OCc1nnc(SCC(=O)NCc2ccco2)n1C,-4.6%,8.4%,8.1%,2.5,-4.6%,-10.6%
Cc1ccc(Cl)cc1N1CCN(C(=S)NCc2ccco2)CC1,10.9%,5.5%,4.4%,4.1,12.8%,?
O=[N+]([O-])c1cc(-c2nc(-c3ccccc3)no2)ccc1NCCc1ccccc1,-12.1%,.,-4.0%,.,-5.4%,?
CCN(Cc1ccncc1)Cc1ccc(Br)cc1,.,-33.4%,.,-3.7,.,?
COc1ccccc1N1CCN(c2nc3ccccc3nc2C(C#N)C(=O)OC(C)C)CC1 (centres undefined),-18.3%,-3.3%,8.1%,-4.3,?,14.1µM*
O=C(O)c1ccccc1-c1nc2ccccc2c(=O)[nH]1,1.9%,13.5%,-3.8%,3.0,0.8%,0.1%
CC1CCCN(c2ncnc3c2cnn3-c2ccc(F)cc2)C1 (centres undefined),-11.7%,.,4.2%,.,-10.3%,20.4%[59 µM]
